Results published in PubChem BioAssay.
Unmarked numbers belong to inactive results. Calls of active or inactive are those of the source.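 The calls were made as follows, unless noted: active = mean inhibition above 46.5%, the solvent-only control mean plus 3 SD; inactive = the rest.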

Experiments:
[1] = system: transactivating tegument protein VP16 (Human herpesvirus 1); test: VP16 transactivation reporter inhibitors, counter-screen for SRC2 inhibitor project, cell-based, luminescence, single concentration (AID 652007; in the data active = inhibition above about 36%); details: cell-based VP16 transactivation luciferase reporter, at 8.9 µM, stronger effect = higher value
[2] = target: Nuclear receptor coactivator 2 (Homo sapiens) (UniProt Q15596); test: SRC2 coactivator transcriptional activity inhibitors, confirmation, cell-based, luminescence, HEK293, triplicate (AID 652008); details: HEK293 GAL4-SRC2 luciferase reporter, at 8.9 µM, stronger effect = higher value;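 also: 0% = DMSO-treated cells and 100% = Gossypol at 36 µM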
Nuclear receptor coactivator 2 (Homo sapiens), sequence (Q15596 whole entry, looked up, the tested form may be a part): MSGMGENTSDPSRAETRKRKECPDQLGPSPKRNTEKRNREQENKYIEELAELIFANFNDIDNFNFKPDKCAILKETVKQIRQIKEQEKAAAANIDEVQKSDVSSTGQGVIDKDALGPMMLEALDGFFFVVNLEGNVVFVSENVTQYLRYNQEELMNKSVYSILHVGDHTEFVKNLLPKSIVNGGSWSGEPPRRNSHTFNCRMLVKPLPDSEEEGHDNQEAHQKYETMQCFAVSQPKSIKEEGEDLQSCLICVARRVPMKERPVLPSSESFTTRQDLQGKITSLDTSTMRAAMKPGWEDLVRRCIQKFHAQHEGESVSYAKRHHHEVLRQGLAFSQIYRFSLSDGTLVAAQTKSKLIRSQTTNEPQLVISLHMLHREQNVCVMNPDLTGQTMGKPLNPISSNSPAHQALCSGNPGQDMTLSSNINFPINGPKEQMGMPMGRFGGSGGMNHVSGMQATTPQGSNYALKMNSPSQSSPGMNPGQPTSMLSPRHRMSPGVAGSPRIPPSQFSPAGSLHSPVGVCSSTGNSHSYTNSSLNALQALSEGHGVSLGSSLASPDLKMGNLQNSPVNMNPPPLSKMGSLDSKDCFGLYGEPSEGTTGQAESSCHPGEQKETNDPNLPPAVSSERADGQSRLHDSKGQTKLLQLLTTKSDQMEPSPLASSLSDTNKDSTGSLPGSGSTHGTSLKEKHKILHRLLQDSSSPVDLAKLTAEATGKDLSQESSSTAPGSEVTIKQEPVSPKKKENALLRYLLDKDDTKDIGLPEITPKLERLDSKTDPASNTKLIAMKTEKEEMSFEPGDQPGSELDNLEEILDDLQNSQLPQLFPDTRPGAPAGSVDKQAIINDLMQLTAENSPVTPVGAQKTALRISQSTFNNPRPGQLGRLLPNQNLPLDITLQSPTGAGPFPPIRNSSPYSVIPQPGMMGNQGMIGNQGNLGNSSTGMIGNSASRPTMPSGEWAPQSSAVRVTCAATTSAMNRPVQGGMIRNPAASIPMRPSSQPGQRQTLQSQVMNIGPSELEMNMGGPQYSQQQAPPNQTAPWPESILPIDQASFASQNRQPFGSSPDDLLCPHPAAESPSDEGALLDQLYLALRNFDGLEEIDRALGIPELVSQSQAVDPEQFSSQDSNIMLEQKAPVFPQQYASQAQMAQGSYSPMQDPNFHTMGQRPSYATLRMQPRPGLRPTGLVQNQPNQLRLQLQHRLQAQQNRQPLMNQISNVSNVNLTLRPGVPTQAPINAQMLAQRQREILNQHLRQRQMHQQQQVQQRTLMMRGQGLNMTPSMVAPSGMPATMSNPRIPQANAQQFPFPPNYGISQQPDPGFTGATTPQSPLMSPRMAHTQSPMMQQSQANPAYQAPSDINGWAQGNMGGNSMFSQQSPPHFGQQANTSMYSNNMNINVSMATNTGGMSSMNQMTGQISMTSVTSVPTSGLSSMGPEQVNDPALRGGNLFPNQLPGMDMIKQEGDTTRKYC

| Compound | inhibition [1] | inhibition [2] |
| --- | --- | --- |
| O=C(CCCc1cccs1)N1CCN(S(=O)(=O)c2ccccc2Br)CC1 | -1.31% | -4.17% |
| COc1cc(OC)c(-c2c3cc(O)c(=O)cc-3oc3cc(O)c(O)cc23)cc1OC | 9.48% | 3.62% |
| O=C(Nc1ccc(F)cc1)c1nc(S(=O)(=O)Cc2ccccc2)ncc1Cl | 36.6% (active) | 37.9% |
| CS(=O)(=O)N1CCC(C(=O)NCc2ccccc2)CC1 | -4.73% | -13.2% |
| O=C(O)CCSc1nc2ccccc2s1 | 40.8% (active) | 58.5% (active) |
| O=C(O)c1ccc(Nc2nc3c(s2)CCCC3)cc1 | -31% | 10.9% |
| O=c1ccn(Cc2ccc(F)cc2)c2ccnc(C(F)(F)F)c12 | 14.8% | 16.6% |
| CCc1ccc(-c2nc(CSCC(=O)NC3CC3)c(C)o2)cc1 | 47.6% (active) | 35.1% |
| CN1CCN(S(=O)(=O)c2ccc(N(C)Cc3cccc(F)c3)nc2)CC1 | -0.35% | -11.8% |
| Cc1ccc(NC(=O)C2CCC(C(C)(C)C)CC2)cc1S(=O)(=O)N1CCOCC1 (stereo unspecified) | 3.84% | 12.3% |
| CCOc1cccc(NC(=O)C2CCCN(S(=O)(=O)c3ccc(OC)cc3)C2)c1 (stereo unspecified) | -26.5% | -6.98% |
| CN(C)c1ccc(C2Nc3ccccc3C(=O)N2CCCN2CCOCC2)cc1 (stereo unspecified) | -12.2% | 2.92% |
| COc1ccc(C(=O)Nn2c(SCC(=O)N3CCC(C)CC3)nc3ccccc3c2=O)cc1 | 23.9% | 28.9% |
| Cc1ccc(NS(=O)(=O)c2cccc(C(=O)NCCCN3CCCC3=O)c2)cc1 | -1.94% | 0.08% |
| O=C(O)Cc1nn(Cc2ccc(Cl)cc2)c(=O)c2ccccc12 | -13.4% | -30.9% |
| S=C(NCc1ccc(Cl)cc1)NC1CCN(Cc2ccccc2)CC1 | -17.5% | 19.2% |
| COc1cccc2c1C(CO)N1C(C#N)C3CC(C(=O)O)C(C1C2)N3C (stereo unspecified) | 40.5% (active) | 66.1% (active) |

| Compound | inhibition [1] | inhibition [2] |
| --- | --- | --- |
| CCC1CN(C(=O)NCc2cccc(OC)c2)c2ccccc2O1 (stereo unspecified) | -11.8% | -14.7% |
| COc1ccc(OCCNC(=O)c2ccc3nc(C)c(N(C)C(=O)CCc4ccccc4)n3c2)cc1 | -12.5% | 2.8% |
| COc1cc(S(=O)(=O)N(C)Cc2ccc3c(c2)OCCO3)ccc1NC(C)=O | -27.6% | -19.6% |
| N=c1nc(SCCC(=O)O)ss1 | 14.4% | 51.7% (active) |
| COc1ccc(/C=C2\SC(=S)N(CCCC(=O)N3CCN(C)CC3)C2=O)cc1 | -11.9% | 2.68% |
| COc1cc(NC(=O)CSc2nnc3c(C)cc4cc(C)cc(C)c4n23)c(C(=O)O)cc1OC | -9.86% | -11.4% |
| Oc1ccc(N=Nc2ccc3c(c2)OCCO3)c2ncccc12 | -13.1% | 13.6% |
| CC(=O)Nc1ccc(Nc2cc(C)nc3c(-c4ccccc4)cnn23)cc1 | -21.3% | 35.7% |
| CCN(C(=O)C1CCCN(c2nnc(-n3cccc3)s2)C1)c1ccccc1C (stereo unspecified) | 11.5% | 16.4% |
| CC(=O)Nc1cccc(-c2cc(NC(C)=O)c3ncc(-c4ccccc4)n3c2)c1 | -11.4% | 2.68% |
| O=C(CN1CCN(CC(=O)Nc2ccccc2Cc2ccccc2)CC1)Nc1ccccc1Cl | 11.3% | 4.85% |
| Cc1ccc(S(=O)(=O)C(NC(=O)c2ccccc2)=C(Cl)Cl)cc1 | 14.1% | 16.8% |
| COc1ccc(S(=O)(=O)N2CCC(C(=O)c3ccc4c(c3)OCCO4)CC2)cc1 | -0.72% | -0.4% |
| COC(=O)c1ccc(Sc2nnnn2-c2ccccc2)c([N+](=O)[O-])c1 | 20.1% | 48.2% (active) |
| CCOc1ccc(NC(=S)NC(=O)/C=C/c2ccc(OC)cc2)c([N+](=O)[O-])c1 | -22.3% | -19.4% |
| Cc1ccc(C(=O)NCc2cccc(C(F)(F)F)c2)cc1S(=O)(=O)N1CCCCC1 | -7.82% | -8.4% |
